Data published in PubChem BioAssay AID504832 (National Center for Advancing Translational Sciences (NCATS), 2011).
The whole screen tested about 310,000 compounds, of which about 18,000 (5.8%) were called active. Inconclusive results (about 22%) are left out. Calls come from the whole dose curve; as a rule, active = well fitted inhibition curve with a large enough effect; inconclusive = small, poorly fitted or top-dose-only effect, or another doubt; inactive = no such curve, though single readings can be large or run the other way. This excerpt belongs to a sample that is enriched for actives.

Test: Primary qHTS for delayed death inhibitors of the malarial parasite plastid, 48 hour incubation
Conditions: P. falciparum luciferase growth in erythrocytes; series mostly up to 28.7 µM; activity change, negative = inhibition: at the top concentration
Procedure, shortened: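 A one-generation exposure of luciferase-tagged malaria parasites in RPMI 1640/Albumax erythrocyte culture, 37 C and 5% CO2. Inhibition is inferred from decreased luminescence after adding detection reagent.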
% is set by controls: 0 for no effect and ±100 for the full control effect; potency is the fitted concentration of half-maximal effect.

Structure (SMILES) | activity change, negative = inhibition | Potency
COc1ccc(CCn2c(-c3ccco3)nc3nc4ccccc4nc32)cc1OC | -18.5% (inactive) | –
COc1cc(C2C(C#N)=C(C)NC3=C2C(=O)CC(C)(C)C3)ccc1O (stereo not drawn) | – | 10.4 µM (active)
CC(C)(C)NC(=O)NC(=O)COC(=O)Cc1ccc(Cl)cc1Cl | 15% (inactive) | –
CCCCN(C(=O)c1ccc(S(=O)(=O)N2CCOCC2)cc1)C1CCS(=O)(=O)C1 (stereo not drawn) | -11.1% (inactive) | –
CCN(C(=O)CN1C(=O)/C(=C/c2ccc(F)cc2)SC1=S)C1CCS(=O)(=O)C1 (stereo not drawn) | 3.15% (inactive) | –
CCCOc1ccc(Cc2c(O)nc(SC)[nH]c2=O)cc1C | -4.88% (inactive) | –
CN(CC(=O)NCCN1CCOCC1)S(=O)(=O)c1ccc(F)cc1 | -3.21% (inactive) | –
Cc1ccc(Cc2cnc(NC(=O)/C(C#N)=C/c3ccc(-c4cccc([N+](=O)[O-])c4)o3)s2)cc1 | 31.9% (inactive) | –
CCOc1ccc(NC(=S)N2CCC(N(C)CC3CCCO3)CC2)cc1 (stereo not drawn) | 15% (inactive) | –
CC1(C)CC(=O)CC2(C1)NCC(c1ccccc1Cl)c1c2[nH]c2ccccc12 (stereo not drawn) | – | 10.4 µM (active)
CC(=O)Nc1ccc(NC(=O)C(NS(=O)(=O)c2ccc3c(c2)OCCO3)C(C)C)cc1 (stereo not drawn) | -15.4% (inactive) | –
Cc1c(C)n2c(SCC(=O)NC3CCCC3)nnc2[nH]c1=O | -5.51% (inactive) | –
CCc1cccc(NC(=O)COC(=O)c2cc(=O)c3ccccc3o2)c1 | 22.4% (inactive) | –
CC(=O)NCC(=O)N1CCC(n2nccc2NC(=O)CCCc2ccccc2)CC1 | 9.78% (inactive) | –
COc1ccc(CNC(=O)C2CCN(S(=O)(=O)N3CCOCC3)CC2)cc1 | 2.02% (inactive) | –
CC(=O)N1CCSc2ccc(S(=O)(=O)N3CCC(C)CC3)cc21 | 1.61% (inactive) | –
CCN1CCN(C(=O)N(Cc2ccc(Cl)cc2)S(=O)(=O)c2ccc(C)cc2)CC1 | 1.47% (inactive) | –
O=C(NCCc1ccc(Cl)cc1Cl)c1cc([N+](=O)[O-])c[nH]c1=O | -17.3% (inactive) | –
CCCS(=O)(=O)N1CCN=C1SCc1cccc(F)c1 | -6.09% (inactive) | –
COc1ccccc1N(C(=O)Cn1nnc2ccccc21)C(C(=O)NCc1ccco1)c1ccc(C)o1 (stereo not drawn) | – | 13.1 µM (active)
CC#CC[N+](C)(C)CCCCCC | – | 10.4 µM (active)

Structure (SMILES) | activity change, negative = inhibition | Potency
CCN1CCN(C2CCCCC2NS(=O)(=O)c2ccc(Cl)cc2)CC1 (stereo not drawn) | 3.88% (inactive) | –
Cc1ccnc(N2CCN(C(=O)CSc3nc4ccccc4nc3N3CCCCC3)CC2)c1 | – | 13.1 µM (active)
C=CCOc1ccc(/C=C/C(=O)OCC(=O)NC(C)c2ccc(F)cc2)cc1 (stereo not drawn) | 0% (inactive) | –
COC(=O)c1ccc(COC(=O)CNC(=O)c2cccc(OC)c2)o1 | 16.9% (inactive) | –
COc1ccc2nc(NC3=NCN(CC4CCCO4)CN3)nc(C)c2c1 (stereo not drawn) | – | 11.7 µM (active)
COc1ccc(-c2cc(=O)oc3cc(OCC(=O)N[C@@H](Cc4c[nH]c5ccccc45)C(=O)O)ccc23)cc1 | – | inactive
COC(=O)C1=C(C)Nc2ncnn2C1c1cccnc1 (stereo not drawn) | 7.48% (inactive) | –
Cc1cc(=O)oc2c1ccc1ccccc12 | -0.434% (inactive) | –
Brc1ccccc1/C=N/Nc1nc2ccccc2o1 | 122% (inactive) | –
O=C1[C@H]2[C@@H](c3ccc(F)cc3)N3C(=O)N(c4ccc(C(F)(F)F)cc4)C(=O)[C@@]3(Cc3ccccc3)[C@H]2C(=O)N1C1CCCCC1 | – | 4.65 µM (active)
Cc1ccc(C(=O)Nc2ccc3c(c2)OCO3)cc1S(=O)(=O)N1CCCCC1 | -24.7% (inactive) | –
CCCCc1ccc(NC(=O)NCc2cccnc2)cc1 | 5.5% (inactive) | –
Nc1ccn(C2CC(O)C(CO)O2)c(=O)n1 (stereo not drawn) | 24.6% (inactive) | –
CCOc1ccc(S(=O)(=O)N2CCCC(C(=O)N3CCC(C(N)=O)CC3)C2)cc1Cl (stereo not drawn) | -29.6% (inactive) | –
COc1ccccc1N1CCN(C(=O)c2c(-c3c(Cl)cccc3Cl)noc2C)CC1 | – | 10.4 µM (active)
NC(=O)CCN1CCN(S(=O)(=O)/C=C/c2ccccc2)CC1 | 6.14% (inactive) | –
O=C(c1ccc(Cl)c(Cl)c1)N1CCCC1 | 18.7% (inactive) | –
O=C(Cc1c(O)c2ccccc2[nH]c1=O)NCc1ccccc1 | 10% (inactive) | –
C=CCOc1cccc(C2NC(=O)c3ccccc3O2)c1 (stereo not drawn) | 0.379% (inactive) | –
COC(=O)c1ccccc1NC(=O)Cn1nc(C(F)(F)F)c2c1CCC2 | -16.9% (inactive) | –
O=C(Nc1ccc(S(=O)(=O)NCC2CCCO2)cc1)c1ccc(F)cc1 (stereo not drawn) | -4.09% (inactive) | –

Structure (SMILES) | activity change, negative = inhibition | Potency
Cc1ccc2occ(/C=N/NC(=O)c3ccccc3C)c(=O)c2c1 | 33.4% (inactive) | –
COc1cccc(C(=O)Nc2nnc(S(=O)(=O)N3CCOCC3)s2)c1 | -5.86% (inactive) | –
COc1ccc2nc(N3CCN(C(=O)c4ccc([N+](=O)[O-])o4)CC3)sc2c1 | – | 1.31 µM (active)
COC(=O)Cc1ccc(OCC(=O)NC2CCCC2)cc1 | -4.97% (inactive) | –
CC(C)C(=O)Nc1oc(-c2ccccc2)cc1C#N | – | 1.85 µM (active)
O=C(Nc1ccc2c(c1)OCO2)C1CC1(Cl)Cl (stereo not drawn) | 34.4% (inactive) | –
Cc1cc(NC(=O)c2cnn3cccnc23)n(-c2ccccc2)n1 | -9.66% (inactive) | –
COc1ccc(CN(C)C(=O)Cc2c[nH]c3ccccc23)c(OC)c1OC | 13.9% [at 0.00184 µM] (inactive) | –
CCn1c(SCC(=O)NC2CC2)nnc1-c1ccncc1 | -1.37% (inactive) | –
COc1ccc(COC(=O)NC(C(=O)O)c2ccccc2)cc1 (stereo not drawn) | -25.7% (inactive) | –
COc1cc(CNCc2ccc(OC)c3ccccc23)cc(OC)c1OC | -29.2% (inactive) | –
CC(C)Cc1nnc(NC(=O)CCc2ccccc2)s1 | -16.9% (inactive) | –
COc1ccccc1C(=O)Nc1ccc(OCC(=O)N2CCCCC2)cc1 | 33.9% (inactive) | –
OCCNc1nc2ccccc2n1-c1ncnc2sc3c(c12)CCC3 | – | 6.57 µM (active)
Cc1cc(Nc2ccc(Cl)cc2)nc(N2CCOCC2)n1 | 17.6% (inactive) | –
CCOC(=O)N1CCN(Cc2nnc(-c3ccccc3Cl)o2)CC1 | 0.496% (inactive) | –
CCOC(=O)c1ccc(NC(=O)C2CC(=O)N(c3ccc4c(c3)OCCO4)C2)cc1 (stereo not drawn) | -24.2% (inactive) | –
COc1ccccc1N1CCN(C(=O)c2cc(-c3ccc(Cl)c(Cl)c3)on2)CC1 | -26% (inactive) | –
CCCCn1c(N)c(N(CCC(C)C)C(=O)c2ccc([N+](=O)[O-])o2)c(=O)[nH]c1=O | 0.374% (inactive) | –
Cc1ccc(C)c(S(=O)(=O)Nc2cccc(-n3cnnn3)c2)c1 | 10.6% (inactive) | –
CC(=O)Nc1ccc(/C=C/C(=O)c2ccccc2)cc1 | 48.1% (inactive) | –
